The nature of assay [1]: qHTS assay to identify small molecule antagonists of the estrogen receptor alpha (ER-alpha) signaling pathway using the BG1 cell line in the presence of 0.1 nM 17-beta-estradiol - cell viability counter screen (AID 1259241). Further: nearly all actives have a fitted effect of over 40% in size. Further: potency means the concentration at half of the fitted maximal effect. The gist of the method: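 Cytotoxicity counter-screen: live-cell protease activity measured by fluorescence (30 min reagent step) in the same wells. Cells were VM7Luc4E2 with endogenous ER-alpha and ERE-driven luciferase, treated 22 hr at 37C alongside 0.1 nM 17beta-estradiol final.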
A general note: qHTS replaces the single test concentration by a dilution series.

A short description of assay [2]: qHTS assay to identify small molecule antagonists of the androgen receptor (AR) signaling pathway using the MDA cell line in the presence of 0.5 nM R1881 - cell viability counter screen (AID 1259242). Further: nearly all actives have a fitted effect of over 45% in size. Further: potency means the concentration at half of the fitted maximal effect. Put shortly: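 Concentration-response screen of compounds for toxicity in MDA-kb2 reporter cells: 16 hr at 37C with 0.5 nM R1881, endpoint live-cell protease fluorescence measured in the reporter wells.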

Assay [3] deals with Androgen receptor (Homo sapiens) (UniProt P10275). As to the kind of experiment: qHTS assay to identify small molecule antagonists of the androgen receptor (AR) signaling pathway using the MDA cell line in the presence of 0.5 nM R1881 (AID 1259243). Further: nearly all actives have a fitted effect of over 50% in size. Further: potency means the concentration at half of the fitted maximal effect. Put shortly: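 With R1881 held at 0.5 nM (final), compound effects on MMTV-luciferase expression in MDA-kb2 cells were scored by luminescence after a 16 hr, 37C incubation.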

A short description of assay [4]: qHTS assay to identify small molecule HDAC inhibitors (AID 1259364). Further: potency means the concentration at half of the fitted maximal effect.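 Further: wild-type HCT-116 cells with endogenous class I/II HDAC activity; nearly all actives have a fitted effect of over 45% in size.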 Put shortly:
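Screening used wild-type human colon HCT-116 cells incubated overnight, dosed with compounds for 2 hours, and assayed with a homogeneous luminogenic HDAC I/II reagent for 30 minutes at room temperature.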

A short description of assay [5]: qHTS assay to identify small molecule HDAC inhibitors - cell viability counter screen (AID 1259365). Further: series mostly up to about 92 µM; nearly all actives have a fitted effect of over 50% in size. The gist of the method: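 CellTiter-Glo luminescence (30 min, room temperature) reported viability after a 2 h compound exposure at 37 C. Cells: wild-type HCT-116, 1,500 per well, seeded the night before.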
Assay [6] in a line: qHTS assay to identify small molecule agonists of the sonic hedgehog signaling (Shh) pathway - cell viability counter screen (AID 1259366). Further: nearly all actives have a fitted effect of over 50% in size. Further: potency means the concentration at half of the fitted maximal effect. The gist of the method: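 Cytotoxicity counter screen: CellTiter-Fluor reagent added after 23 h compound exposure, then 1 h at 37C and fluorescence read. Cells were 3T3 Gli1-Luc, seeded 2,000 per well and dosed 4 h post-plating.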
A short description of assay [7]: qHTS assay to identify small molecule antagonists of the sonic hedgehog signaling (Shh) pathway - cell viability counter screen (AID 1259367). Further: nearly all actives have a fitted effect of over 55% in size. Further: potency means the concentration at half of the fitted maximal effect. Put shortly:
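Viability was read by CellTiter-Fluor fluorescence in the same wells, reagent added 23 hr into compound treatment and incubated 1 hr at 37C. The 3T3 Gli1-Luc reporter cells (2,000/well) received conditioned medium after compound and ran 24 hr.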

Assay [8] in a line: qHTS assay to identify small molecule agonists of the sonic hedgehog signaling (Shh) pathway (AID 1259368; calls by dose curve;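 further: NIH/3T3-derived 3T3Gli1-Luc cells carrying a stable Gli1-driven firefly luciferase reporter; series mostly up to about 92 µM; nearly all actives have a fitted effect of over 15% in size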). Put shortly: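 Hedgehog pathway agonism scored by increased firefly luciferase luminescence in 3T3Gli1-Luc cells treated 24 hr at 37 C; detection used a 30 min room-temperature reagent incubation.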
For assay [9], the target named is Estrogen receptor (Homo sapiens) (UniProt P03372). The assay can be described thus: qHTS assay to identify small molecule antagonists of the estrogen receptor alpha (ER-alpha) signaling pathway using the BG1 cell line in the presence of 0.1 nM 17-beta-estradiol (AID 1259244). Further: nearly all actives have a fitted effect of over 50% in size. Further: potency means the concentration at half of the fitted maximal effect. The gist of the method: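 Compounds were tested against 0.1 nM (final) 17beta-estradiol in VM7Luc4E2 cells, which express full-length ER-alpha and an ERE-luciferase reporter; luminescence was recorded following 22 h exposure.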

Assay [10] can be described thus: qHTS assay to identify small molecule phospholipidosis (PLD) inducers (AID 1259344; active means well fitted curve in the direction sought with a large enough effect; an effect the other way counts as inactive or inconclusive). Put shortly:
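Phospholipid accumulation was scored by imaging: fixed, Hoechst-counterstained HepG2 cells stained with LipidTOX Red after 24 h compound exposure at 37 C. Read-outs were pit count and pit intensity per well or per cell, with amiodarone and DMSO controls.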

Values joined by “and” are separate entries in the source; they are usually repeats but may differ in a detail not shown here. Equal values may be shown once. Results filed as inconclusive are left out. More than one record can exist for a structure, and the calls need not agree. Active and inactive are the calls of the source. Unless noted, the call rests on the fitted dose curve; in most records, active means well fitted curve in the direction sought with a large enough effect in the repeat runs; inconclusive means weak or mixed curves; inactive means no such curve, though single readings can be large; an effect the other way counts as inactive or inconclusive.

Sequence of Estrogen receptor (Homo sapiens) (P03372 whole entry, looked up): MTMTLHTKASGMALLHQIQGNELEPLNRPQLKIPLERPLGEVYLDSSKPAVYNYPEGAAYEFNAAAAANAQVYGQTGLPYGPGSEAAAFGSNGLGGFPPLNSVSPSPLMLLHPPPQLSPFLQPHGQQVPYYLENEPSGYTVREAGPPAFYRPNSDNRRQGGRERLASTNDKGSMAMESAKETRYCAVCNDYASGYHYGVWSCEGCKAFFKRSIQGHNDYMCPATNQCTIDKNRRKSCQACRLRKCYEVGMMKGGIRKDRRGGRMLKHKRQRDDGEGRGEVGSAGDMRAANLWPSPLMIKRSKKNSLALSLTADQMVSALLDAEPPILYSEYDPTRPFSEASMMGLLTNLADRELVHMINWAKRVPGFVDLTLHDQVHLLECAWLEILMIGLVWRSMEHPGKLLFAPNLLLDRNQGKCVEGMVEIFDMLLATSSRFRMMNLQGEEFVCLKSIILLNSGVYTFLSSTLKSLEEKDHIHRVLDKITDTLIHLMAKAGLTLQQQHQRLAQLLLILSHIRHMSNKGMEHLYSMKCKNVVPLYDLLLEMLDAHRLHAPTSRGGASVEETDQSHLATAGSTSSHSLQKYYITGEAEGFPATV
Sequence of Androgen receptor (Homo sapiens) (P10275 whole entry, looked up): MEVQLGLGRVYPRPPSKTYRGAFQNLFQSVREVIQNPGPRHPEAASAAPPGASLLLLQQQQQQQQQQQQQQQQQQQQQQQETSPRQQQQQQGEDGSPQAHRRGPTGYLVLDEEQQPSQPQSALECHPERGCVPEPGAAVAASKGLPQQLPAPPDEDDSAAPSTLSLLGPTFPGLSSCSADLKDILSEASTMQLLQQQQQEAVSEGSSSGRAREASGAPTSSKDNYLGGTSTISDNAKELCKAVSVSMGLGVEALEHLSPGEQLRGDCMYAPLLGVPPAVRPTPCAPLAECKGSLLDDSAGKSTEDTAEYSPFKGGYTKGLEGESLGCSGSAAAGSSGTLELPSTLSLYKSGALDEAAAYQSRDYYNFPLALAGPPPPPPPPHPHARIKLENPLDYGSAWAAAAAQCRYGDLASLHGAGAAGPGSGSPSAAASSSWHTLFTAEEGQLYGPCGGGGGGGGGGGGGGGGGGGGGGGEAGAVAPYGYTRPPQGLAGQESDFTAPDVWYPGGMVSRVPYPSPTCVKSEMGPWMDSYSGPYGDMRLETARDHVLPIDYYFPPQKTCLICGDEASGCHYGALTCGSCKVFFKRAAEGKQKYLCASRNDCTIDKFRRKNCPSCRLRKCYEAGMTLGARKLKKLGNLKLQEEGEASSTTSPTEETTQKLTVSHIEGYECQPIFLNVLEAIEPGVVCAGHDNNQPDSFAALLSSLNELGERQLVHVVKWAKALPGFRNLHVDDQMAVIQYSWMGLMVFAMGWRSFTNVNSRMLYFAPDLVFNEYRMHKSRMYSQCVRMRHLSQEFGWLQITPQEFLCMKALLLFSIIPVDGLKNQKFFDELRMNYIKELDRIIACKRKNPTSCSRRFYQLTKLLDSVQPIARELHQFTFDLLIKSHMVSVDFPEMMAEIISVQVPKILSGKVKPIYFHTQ

For the molecule `O=C1CCCO1`, the Potency entry in [1], in assay [2], in assay [3], in assay [4], in [5] and in [6] was “inactive” each time. Besides, the Potency entry in assay [7] and in [8] was “inactive” each time.

Take `O=[N+]([O-])/N=C1\NCCN1Cc1ccc(Cl)nc1`: the Potency entry in [1], in assay [2], in assay [3], in assay [9], in [4] and in [5] was “inactive” in each case. For the same molecule, the Potency result in [6], in [7] and in assay [8] was “inactive” in each case. For the same molecule, the result in [10] was inactive.

On to `CC(C)=CC1C(C(=O)OCN2C(=O)C3=C(CCCC3)C2=O)C1(C)C` (centres undefined), for which the Potency entry in assay [1], in assay [2], in assay [3], in assay [4], in [5] and in assay [6] was “inactive” in each case. The Potency result in assay [7] and in assay [8] was “inactive” each time. Moreover, the outcome in assay [10] was inactive.

With `N#Cc1nn(-c2c(Cl)cc(C(F)(F)F)cc2Cl)c(N)c1S(=O)C(F)(F)F` (centres undefined), the Potency entry in assay [1], in [2], in assay [4], in assay [5], in assay [6] and in assay [7] was “inactive” throughout. Also, the Potency result in assay [8] was “inactive”. In addition, the Potency in assay [3] was 9.75 µM (active) and 15 µM (active); in assay [9], 6.9 µM (active) and 21.1 µM (active). In assay [10], the call was inactive.

For the molecule `CC(C)=CC1C(C(=O)OCc2cccc(Oc3ccccc3)c2)C1(C)C` (centres undefined), the Potency entry in [1], in assay [2], in assay [9], in [4], in [5] and in assay [6] was “inactive” each time. Also, the Potency entry in [7] and in assay [8] was “inactive” in each case. In addition, in assay [10], the result was inactive.

With `CCOP(=S)(OCC)OP(=S)(OCC)OCC`, the Potency entry in assay [1], in assay [2], in [3], in assay [4], in [5] and in assay [6] was “inactive” in each case. Also, the Potency result in assay [7] and in assay [8] was “inactive” throughout.

`S=c1[nH]c2ccccc2[nH]1`: the Potency entry in [1], in [2], in assay [3], in assay [4], in [5] and in [6] was “inactive” in each case. In addition, the Potency result in [7] and in [8] was “inactive” each time.

Regarding `C=CC(=O)OCC(CC)(COC(=O)C=C)COC(=O)C=C`, the Potency in assay [1] was 70.4 µM (active); in [2] it was 31.5 µM (active); in assay [3], 4.99 µM (active) and 13.7 µM (active); in [9], 22.3 µM (active) and inactive; in assay [6], 11.2 µM (active) and 9.69 µM (active); in assay [7] it was 8.87 µM (active) and 9.69 µM (active). Moreover, the Potency entry in [4] and in [8] was “inactive” each time.

As for `Clc1ccccc1-c1nnc(-c2ccccc2Cl)nn1`, the Potency entry in assay [1], in assay [2], in [9], in assay [5], in [6] and in assay [7] was “inactive” in each case. For the same molecule, the Potency in assay [4] is 9.6 µM (active) and 4.31 µM (active).

Take `C[N+](C)(C)CC(=O)[O-]`: the Potency entry in assay [1], in assay [2], in [9], in assay [4], in [5] and in assay [6] was “inactive” in each case. The Potency entry in assay [7] and in [8] was “inactive” in each case. For the same molecule, in assay [10], the call was inactive.

Turning to `Oc1ccc(Cl)cc1Cc1ccccc1`, the Potency entry in assay [1], in assay [2], in [4], in assay [5], in assay [7] and in assay [8] was “inactive” in each case. In addition, the Potency in [3] was 12.2 µM (active) and 4.38 µM (active); in assay [6], 55.1 µM (active) and inactive. In assay [10], the outcome was inactive.

With `CC(C)(c1ccc(OCC2CO2)cc1)c1ccc(OCC2CO2)cc1` (centres undefined), the Potency entry in assay [1], in [2], in assay [3], in assay [9], in [4] and in [5] was “inactive” throughout. The Potency entry in assay [6], in assay [7] and in assay [8] was “inactive” each time.

`Cc1ccc(N=CN(C)C=Nc2ccc(C)cc2C)c(C)c1`: the Potency result in assay [1], in assay [2], in assay [9], in [4], in assay [5] and in assay [6] was “inactive” throughout. Further, the Potency entry in [7] and in assay [8] was “inactive” throughout. The call in assay [10] was inactive.

Turning to `O=[N+]([O-])c1ccc(Cl)c([N+](=O)[O-])c1`, the Potency in assay [1] is 27.7 µM (active) and 54.5 µM (active); in assay [2] it was 24.7 µM (active) and 21.7 µM (active); in assay [3], 12.4 µM (active); in [9], 31.1 µM (active) and 43.3 µM (active); in assay [6] it was 5.53 µM (active) and 13.7 µM (active); in assay [7], 3.92 µM (active) and 10.9 µM (active). Moreover, the Potency entry in assay [4] and in assay [8] was “inactive” in each case.

For `COP(=S)(OC)Oc1ccc(S(=O)(=O)N(C)C)cc1`, the Potency result in assay [1], in assay [2], in assay [3], in assay [9], in [4] and in [5] was “inactive” throughout. In addition, the Potency entry in assay [6], in assay [7] and in assay [8] was “inactive” each time. Besides, the molecule was classed as inactive in assay [10].

For `C=CC(Cl)CCl` (centres undefined), the Potency result in [1], in [2], in assay [3], in [4], in [5] and in [6] was “inactive” in each case. For the same molecule, the Potency entry in assay [7] and in [8] was “inactive” throughout.

With `COP(=S)(OC)SCn1nnc2ccccc2c1=O`, the Potency entry in assay [1], in assay [2], in assay [4], in [5], in assay [6] and in assay [8] was “inactive” in each case. In addition, in assay [3], the Potency was 23.9 µM (active) and 17.2 µM (active).

Consider `O=C(O)CF`, for which the Potency entry in assay [1], in assay [2], in assay [9], in [4], in assay [5] and in [6] was “inactive” each time. For the same molecule, the Potency result in assay [7] and in assay [8] was “inactive” each time.

The values above are taken from PubChem BioAssay (Tox21).
